FGF22 binding – binders of recombinant human FGF22 by thermal shift. AID 651658. activity (Tm shift, normalised), % at 9.99 µM. Q9HCT0. 340,000 compounds, 1.5% hits. SYPRO orange fluorescence; percent of sucrose octasulfate shift, DMSO zero;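 active = mean Tm shift, scaled 0 neutral to 100 positive control, at about 1.3% or above, every replicate too, limit read from the data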
PglD DTNB – PglD (C. jejuni) enzyme inhibition. purified PglD enzyme, DTNB colorimetric CoA detection. inhibition, % at 12.5 µM. 360,000 compounds, 0.098% hits; in the data active = inhibition above about 16%, passing the limit was not always enough
SIRT5 block – inhibitors of human sirtuin-5 desuccinylase; Q9NXA8; inhibition, % at 15 µM; 330,000 compounds, 1.1% hits; AID 652115; Purified SirT5, succinyl-peptide AMC, trypsin-coupled fluorescence; in the data active = inhibition above about 15%
PvdQ acylase – P. aeruginosa PvdQ acylase inhibition | purified PvdQ acylase, fluorescence plate reader | inhibition, % at 10 µM | 340,000 compounds, 0.063% hits; in the data active = inhibition above about 30%, passing the limit was not always enough;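 also: 0% = vehicle neutral wells and 100% = reference inhibitor wells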
CDK5 inh – CDK5/p35 (human) kinase inhibition; Q00535+Q15078; Recombinant CDK5/p35, ADP-Glo luminescence, 60 min; inhibition, % at 10 µM; 330,000 compounds, 0.01% hits;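 active = highest replicate inhibition of at least 50% and at least 75% of replicates reaching 50%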;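 also: plate controls were DMSO neutral control for no effect and GW8510 at 10 µM for full effect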
Target sequence (Q00535 whole entry, looked up): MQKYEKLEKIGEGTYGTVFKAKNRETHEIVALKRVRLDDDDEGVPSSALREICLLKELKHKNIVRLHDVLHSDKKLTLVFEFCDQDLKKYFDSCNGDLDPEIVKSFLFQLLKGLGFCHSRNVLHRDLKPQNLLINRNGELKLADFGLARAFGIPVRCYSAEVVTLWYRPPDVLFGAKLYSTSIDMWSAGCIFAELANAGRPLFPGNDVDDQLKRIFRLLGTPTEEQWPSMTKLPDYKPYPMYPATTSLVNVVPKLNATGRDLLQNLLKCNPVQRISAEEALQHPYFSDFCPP
Target sequence (Q15078 whole entry, looked up): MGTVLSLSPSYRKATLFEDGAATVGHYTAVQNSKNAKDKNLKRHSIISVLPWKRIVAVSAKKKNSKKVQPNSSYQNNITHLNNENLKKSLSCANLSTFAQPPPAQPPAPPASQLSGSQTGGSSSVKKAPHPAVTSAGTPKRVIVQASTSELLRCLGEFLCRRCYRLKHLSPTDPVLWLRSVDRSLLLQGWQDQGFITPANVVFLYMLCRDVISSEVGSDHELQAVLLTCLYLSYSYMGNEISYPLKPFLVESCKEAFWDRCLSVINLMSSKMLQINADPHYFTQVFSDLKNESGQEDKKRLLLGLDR
dFosB act – activators of mouse delta FosB homodimer; AID 493131; activation, % at 25 µM; purified delta FosB, TAMRA-CDK5 oligo fluorescence polarization; percent of positive-control signal above neutral wells; 340,000 compounds, 0.99% hits; P13346;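 active = mean activation above about 17%, with every replicate also reaching it, limit read from the data, passing the limit was not always enough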
The depositor's hits bear a star. Shown are actives, neighbours in structure and some others; about 2.8% of the full set was active somewhere.

OCCC1CN(Cc2cccn2-c2cccnc2)CCN1Cc1ccc(F)cc1 (stereo not drawn) was read as FGF22 binding 0.1, PglD DTNB -5.7, SIRT5 block 0.8, PvdQ acylase -11.1, CDK5 inh 0.0 and dFosB act -6.2.
Screening NNC(=O)c1nc[nH]c1C(=O)Nc1ccccn1 returned FGF22 binding 42.9*, SIRT5 block -2.0, PvdQ acylase -2.3, CDK5 inh -3.1 and dFosB act -13.3.
CN(C)CCCNC(=O)C[C@@H]1C=C[C@H](NS(=O)(=O)c2ccccc2)[C@@H](CO)O1 was read as FGF22 binding 0.0, PglD DTNB -1.6 and SIRT5 block 15.4*.
Screening CO[C@@H]1CC[C@H]2CCN(C)C(=O)C[C@H](c3ccccc3)CN(C)C(=O)c3cc(C#N)ccc3OC[C@@H]1O2 returned FGF22 binding 0.0, PglD DTNB -1.4 and SIRT5 block -0.5.
`O=C(NCC1CC1)[C@@H]1[C@@H](CO)[C@@H]2Cn3c(ccc(-c4cccnc4)c3=O)[C@H]1N2Cc1nccs1` gave FGF22 binding 0.1, PglD DTNB -0.6 and SIRT5 block -30.8.
`CCCn1c(SCC(=O)Nc2nccs2)nnc1-c1cccnc1` gave PglD DTNB -2.2, PvdQ acylase 3.4, CDK5 inh -0.4 and dFosB act -1.3.
`O=c1[nH]nc(SCc2nc3ccccc3s2)n1C1CC1` gave FGF22 binding 43.0*, PglD DTNB -1.0, SIRT5 block 1.2, PvdQ acylase -5.7, CDK5 inh -4.5 and dFosB act -1.5.
Screening C[C@H]1CCCCO[C@@H](CN(C)S(=O)(=O)c2cccs2)[C@@H](C)CN([C@@H](C)CO)C(=O)c2cc(NC(=O)Nc3ccc(F)cc3)ccc2O1 returned FGF22 binding -0.4, PglD DTNB -2.5 and SIRT5 block -0.1.
`COc1cccc(C2=CC(=O)C[C@H](c3ccc4c(c3)OCO4)C2)c1` gave PglD DTNB -0.8, PvdQ acylase 15.5, CDK5 inh 0.2 and dFosB act -3.4.
COc1ccc(CCNC(=O)Cn2ccc3c(OC)cccc3c2=O)cc1OC was read as FGF22 binding 0.3, SIRT5 block 21.1*, PvdQ acylase -16.0, CDK5 inh 1.1 and dFosB act -2.4.
`O=C1OC(c2ccc(O)cc2)(c2ccc(O)cc2)c2ccccc21` gave FGF22 binding -0.2, PglD DTNB 0.4, SIRT5 block -1.3, PvdQ acylase -4.1, CDK5 inh -0.6 and dFosB act 4.3.
Screening O=C(NC(=S)Nc1cc(S(=O)(=O)N2CCOCC2)ccc1O)c1ccco1 returned FGF22 binding 5.5*, PglD DTNB 1.3, SIRT5 block 1.3, PvdQ acylase 11.5, CDK5 inh -1.3 and dFosB act -8.8.
Screening C[C@@H]1CCCCO[C@H](CN(C)C(=O)NC2CCCCC2)[C@@H](C)CN([C@@H](C)CO)C(=O)c2cc(NC(=O)Nc3ccc(C(F)(F)F)cc3)ccc2O1 returned FGF22 binding -0.7, PglD DTNB 7.4 and SIRT5 block 1.7.
COc1ccc(CCNC(=O)CCCn2c(=S)[nH]c3ccsc3c2=O)cc1OC was read as FGF22 binding 43.1* and PglD DTNB 2.9.
Screening CO[C@H]1CN(C)C(=O)c2ccc(NC(C)=O)cc2OC[C@H](C)N(C(=O)C2CCC2)C[C@@H]1C returned SIRT5 block 4.2.
`Clc1ccc(C2Nc3cccc4cccc(c34)N2)cc1` gave FGF22 binding 0.0, PglD DTNB -1.5, SIRT5 block -1.7, PvdQ acylase -15.3, CDK5 inh 1.4 and dFosB act 1.7.
For CN/N=C/c1ccc(C#N)cc1 the results were FGF22 binding 43.0*, SIRT5 block -3.5, PvdQ acylase -3.8, CDK5 inh 3.3 and dFosB act -2.6.
For CC(=O)C1=C(O)C(=O)N(CCCn2ccnc2)C1c1ccc(Br)cc1 (stereo not drawn) the results were FGF22 binding 43.0*, PglD DTNB -2.9, SIRT5 block 2.6, PvdQ acylase -5.2, CDK5 inh 0.5 and dFosB act -4.1.
For CCCCN(C)S(=O)(=O)c1c(C)[nH]c(=O)[nH]c1=O the results were FGF22 binding 0.2, PglD DTNB 1.1, SIRT5 block -3.6, PvdQ acylase -11.1, CDK5 inh 1.5 and dFosB act -0.1.

Assay outcomes (PubChem BioAssay)
